Laboratory results taken from article PMC4552634, “A New Set of Chemical Starting Points with Plasmodium falciparum Transmission-Blocking Potential for Antimalarial Drug Discovery” (PLoS ONE, 2015).
The whole screen tested about 13,000 compounds, of which about 3,200 (25%) showed an effect of 50% or more. This is one part of the list.

System: P. falciparum stage V gametocytes
Set-up: BacTiter-Glo ATP luminescence viability of purified stage V gametocytes in 384-well plates, per cent inhibition versus DMSO
Details: 48 h, 5 µM; inhibitor

Structure (SMILES) | % Inhibition
CN(C)CCCOc1ccc(CNCc2cccc(Oc3ccc(Cl)cc3)c2)cc1 [TCMDC-140101] | 61.18%
O=C(Nc1cccc(-c2ccc(-c3nc4ccc(C(F)(F)F)cc4[nH]3)cc2)c1)Nc1ccc(F)c(F)c1F [TCMDC-133224] | -27.79%
Cc1cc(Cl)c(S(=O)(=O)NC(C)(C)C)cc1OCC(=O)NC1CCCCC1 [TCMDC-124352] | -13.59%
COc1cc(C(C)C)ccc1N1CCN(CCCCNC(=O)c2ccc(NC(=O)c3ccc(Cl)cc3)cc2)CC1 [TCMDC-138518] | -18.1%
Cc1cc(OCCCNc2nc(NCCc3ccc(O)cc3)nc(N3CCNCC3)n2)c(Cl)c(C)c1Cl [TCMDC-134048] | -28.15%
Cc1cccc(Nc2nc3nonc3nc2Nc2cccc(Cl)c2Cl)c1C [TCMDC-125806] | 15.39%
CCNc1cc(C(=O)N[C@@H](Cc2ccccc2)[C@H](O)CN[C@H](C)c2ccccc2)cc(N2CCCC2=O)c1 [TCMDC-138822] | 64.41%
CC(=O)c1cccc(NC(=O)c2ccc(Cl)c(S(=O)(=O)N3CCc4ccccc43)c2)c1 [TCMDC-124431] | 4.693%
CN(C(=O)Cc1ccc(Cl)c(Cl)c1)C1CCN(CCCCCNC(=O)/C=C/c2ccc(Cl)c(Cl)c2)CC1 [TCMDC-139986] | -22.66%
COc1cc2nc(SCC(C)C)n(CCCn3ccnc3)c(=N)c2cc1OC [TCMDC-125667] | 47.91%
O=C(Nc1ccc(Cl)cc1F)N[C@H]1CCN(CCCCCNC(=O)C2CC2c2ccc(Cl)c(Cl)c2)C1 (stereo partly drawn) [TCMDC-136269] | 0.8246%
CC(Oc1ccc(NC(=O)c2cccs2)cc1)C(=O)c1ccc(Cl)cc1 (stereo not drawn) [TCMDC-125438] | 17.92%
Cc1noc(C)c1-c1ccc2c(Nc3ccc(C#N)cc3)c(C(N)=O)cnc2c1 [TCMDC-136029] | 27.78%
O=C(CNC(=O)c1ccc(O)cc1)Nc1ccc(-c2cccc(-c3nc4ccc(C(F)(F)F)cc4[nH]3)c2)cc1 [TCMDC-136817] | -15.92%
O=S(=O)(c1csc2ccccc12)N(CCC(O)(C(F)(F)F)C(F)(F)F)Cc1cccc(O)c1 [TCMDC-133478] | 82.79%
c1ccc2c(c1)cc(CNCCCN1CCN(CCCNCc3cc4ccccc4c4ccccc34)CC1)c1ccccc12 [TCMDC-137914] | 113.5%
CCOc1ccccc1NC(=O)Nc1ccc2c(c1)CCN(C1CCC1)CC2 [TCMDC-135951] | 31.77%
CCN(CC)CCCN(C(=O)c1cc2c(C)nn(-c3ccccc3)c2s1)c1nc(-c2ccc(OC)cc2)cs1 [TCMDC-125429] | 17.92%
CCCCC1(NC(=O)[C@H](CC(C)C)Nc2ccc(C#N)c3ccccc23)CCCCC1 [TCMDC-136624] | -52.31%
Cc1nnc(N2C(=N)SC(=Cc3ccc(-c4ccc(OC(F)(F)F)cc4)o3)C2=O)s1 [TCMDC-124487] | 0.8925%
O=C(Nc1ccc(Oc2ccccc2)cc1)N[C@H]1CCN(Cc2ccc(OCCCN3CCCCC3)cc2)C1 [TCMDC-141786] | 96.23%
COC(=O)C(C)(C)c1ccc(CC(C)NCC(O)c2cccc(C(F)(F)F)c2)cc1 (stereo not drawn) [TCMDC-131482] | 7.113%
CN1CCC(Oc2cc(NC(=O)Nc3ccc(-c4ccncc4)c(Cl)c3)ccc2Cl)CC1 [TCMDC-139205] | 28.36%

Structure (SMILES) | % Inhibition
CCc1ccc(NC(=O)c2ccc(CN3CCCN(Cc4cccs4)CC3)cc2)cc1 [TCMDC-136447] | -19.53%
O=C(CCN(Cc1ccco1)c1nc(-c2ccc(F)cc2)nc2ccccc12)NC1CC1 [TCMDC-124785] | -4.08%
Cn1cnc(CCNC(=O)c2cccc(-c3cccc(-c4nc5cc(C(F)(F)F)ccc5[nH]4)c3)c2)c1 [TCMDC-132496] | 22.81%
Cc1cccc2nc(-c3ccc(-c4ccc(CN5CCC(CCN6CCCCC6)CC5)cc4)cc3)[nH]c12 [TCMDC-133929] | 114%
O=S(=O)(NCCN1CCCC1)c1cccc(-c2cccc(CNCCc3cccs3)c2)c1 [TCMDC-132378] | 78.26%
O=C(Nc1ccc(Cl)cc1)Nc1cccc(-c2cccc(-c3nc4ccc(C(F)(F)F)cc4[nH]3)c2)c1 [TCMDC-133180] | -47.4%
CCOc1ccc(NC(=O)c2cccc(CN3CCCN(Cc4cccc(O)c4)CC3)c2)cc1 [TCMDC-135987] | -4.859%
CN1CCC(NCc2cccc(-c3nn(C)c4nc(NC5CCCC5)ncc34)c2)CC1 [TCMDC-134840] | 110.3%
CC1(C)N=C(N)N=C(N)N1OCCCCOc1ccccc1 [TCMDC-131658] | 4.25%
O=[N+]([O-])c1cccc(-c2nc(-c3ccc(Br)cc3)[nH]c2-c2ccc(Br)cc2)c1 [TCMDC-124605] | -41.82%
COc1ccccc1COc1c(C)nc(N)nc1N [TCMDC-131356] | -14.22%
Fc1ccc2nc(-c3ccc(-c4cccc(CN5CCCCC5)c4)cc3)[nH]c2c1 [TCMDC-133896] | -18.48%
O=C(C=Cc1ccc(Cl)c(Cl)c1)NCCCCCN1CCCC(CCCNC(=O)c2ccc3c(c2)OCO3)C1 (stereo not drawn) [TCMDC-139580] | 81.7%
O=C(NC1CCN(Cc2ccccc2)CC1)c1cccc(-c2nc3ccc(Cl)cc3[nH]2)c1 [TCMDC-140425] | 27.77%
COc1ccc(NC(=O)NC2CCN(c3ccnc4cc(Cl)ccc34)CC2)cc1 [TCMDC-133573] | -92.42%
COc1ccc(-c2cnc(N)c(-c3ccc(O)c(OC)c3)c2)cn1 [TCMDC-133350] | 11.39%
O=C(/C=C/c1ccc(Cl)c(Cl)c1)N1CCC(NCc2c[nH]c3ccccc23)CC1 [TCMDC-134197] | -0.4755%
CN(C)CCCOc1cccc(NC(=O)Nc2ccc(Cl)c(Cl)c2)c1 [TCMDC-139538] | -5.244%
CC(C)CC1c2[nH]c3ccccc3c(=O)c2CN1C(=O)OC(C)(C)C (stereo not drawn) [TCMDC-134513] | 44.74%
CC(NC(C)c1cccc(Cl)c1)C(=O)Nc1cc(C(F)(F)F)ccc1N1CCOCC1 (stereo not drawn) [TCMDC-125061] | -33.15%
Cc1cccc2[nH]c(-c3cccc(-c4cccc(NC(=O)c5cnc[nH]5)c4)c3)nc12 [TCMDC-136936] | -12.17%
CN1CCN(c2ccc(Nc3ncc([N+](=O)[O-])c(Nc4ccccc4O)n3)cc2)CC1 [TCMDC-141372] | 99.51%
